ELG1 genotoxic – qHTS screen for small molecules that induce genotoxicity in human embryonic kidney (HEK293T) cells expressing luciferase-tagged ELG1 | hit rate 1.3% among 330,000 | AID 504466, 2011 | HEK293T ELG1-luciferase reporter, luminescence, 16 h | Potency, µM (highest dose often 46 µM), without a hit: at the highest dose activity change, positive = activation, actives largely listed as activators; also: % of control where 0% means no effect; nearly all actives have a fitted effect of over 60% in size
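Quantitative HTS format in 1536-well plates. HEK293T ELG1-luciferase reporter cells receive test compound and are incubated 16 hr at 37 °C, 5% CO2; ONE-Glo added, 30 min room temperature, then luminescence read.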
NPC1 prom act – qHTS Assay for NPC1 Promoter Activators. Huh7 NPC1 promoter luciferase reporter, 24 h. Potency, µM (titrated, usually from 9.22 µM), without a hit: at the highest dose activation, most hits filed as activators. hit rate 2.4% among 320,000. AID 485313, 2010; also: % of control where 0% means no effect; nearly all actives have a fitted effect of over 60% in size
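Luminescence from an NPC1 promoter-driven luciferase reporter in stably transfected Huh7 cells was measured after 24 h compound treatment at 37 °C, followed by 10 min ambient incubation with luciferase detection reagent.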
FLuc counter – qHTS profiling assay for firefly luciferase inhibitor/activator using purifed enzyme and Km concentrations of substrates (counterscreen for miR-21 project) | hit rate 6.9% among 360,000 | Potency, µM (titrated, usually from 57.5 µM), for the others: at the highest dose activity change, negative = inhibition, usual class: inhibitors | Luciferin 4-monooxygenase (Photinus pyralis), P08659 | purified FLuc, Km substrates, luminescence inhibition;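 also: plate controls were vehicle for no effect and reference inhibitor for full effect; nearly all actives have a fitted effect of over 55% in size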
Target sequence (P08659 whole entry, looked up): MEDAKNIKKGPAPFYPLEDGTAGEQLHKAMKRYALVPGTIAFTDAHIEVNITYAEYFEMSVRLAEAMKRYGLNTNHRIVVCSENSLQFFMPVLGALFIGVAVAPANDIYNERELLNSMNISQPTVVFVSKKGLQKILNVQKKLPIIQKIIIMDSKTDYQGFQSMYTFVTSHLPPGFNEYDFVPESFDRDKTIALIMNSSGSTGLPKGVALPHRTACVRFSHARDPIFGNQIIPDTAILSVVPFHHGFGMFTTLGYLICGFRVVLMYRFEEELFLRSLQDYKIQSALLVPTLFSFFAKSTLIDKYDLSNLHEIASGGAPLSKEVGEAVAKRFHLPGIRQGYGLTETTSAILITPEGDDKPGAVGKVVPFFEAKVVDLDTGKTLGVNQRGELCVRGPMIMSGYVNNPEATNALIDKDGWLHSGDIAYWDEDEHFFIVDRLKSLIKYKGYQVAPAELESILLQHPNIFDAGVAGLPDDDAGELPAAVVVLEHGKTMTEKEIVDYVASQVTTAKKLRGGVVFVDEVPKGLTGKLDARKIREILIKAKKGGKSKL
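Biochemical qHTS of compounds, final roughly 60 µM downward over six points, against 10 nM purified firefly luciferase using Km concentrations of substrates (10 uM D-luciferin, 10 uM ATP) in Tris acetate pH 7.5 buffer; luminescence output.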
SMN2 splice enh – qHTS Assay for Enhancers of SMN2 Splice Variant Expression; HEK293 SMN2-luciferase splicing reporter, luminescence, 30-36 h; Potency, µM (doses to about 46.1 µM), for inactives: top-dose activity change, positive = activation, most hits filed as activators; hit rate 2.8% among 210,000; also: % of control where 0% means no effect; nearly all actives have a fitted effect of over 55% in size
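qHTS luciferase splicing reporter: luminescence rises when SMN2 exon 7 is included in transfected HEK293 cells. Compound exposure lasted 30-36 h at 37C, with 4.5 mM final sodium butyrate as control, followed by a ONE-Glo read.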
ELG1 repair inh – qHTS screen for small molecules that inhibit ELG1-dependent DNA repair in human embryonic kidney (HEK293T) cells expressing luciferase-tagged ELG1; HEK293T ELG1-luciferase reporter, luminescence, 16 h; DNA damage induced by 5-fluorouridine; Potency, µM (titrated, usually from 46.1 µM), for the others: at the top dose activity change, negative = inhibition, most hits filed as inhibitors; hit rate 2.3% among 330,000; also: % is scaled to controls: 0 for no effect and ±100 for the full control effect; nearly all actives have a fitted effect of over 55% in size
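Reporter activity after DNA damage by 5-fluorouridine is monitored. Compound-treated cells incubate 16 hr at 37 °C, then ONE-Glo is added for 30 min before luminescence reading.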
Rab9 promoter act – qHTS Assay for Rab9 Promoter Activators. Huh7 Rab9 promoter-luciferase reporter, luminescence, 24 h. Potency, µM (titrated, usually from 9.22 µM), for the others: at the highest dose activation, negative = inhibition, usual class: activators. hit rate 2.8% among 320,000. AID 485297, 2010; also: % of control where 0% means no effect; nearly all actives have a fitted effect of over 60% in size
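Measured in stably transfected Huh7 cells bearing a Rab9 promoter–luciferase construct: 24 h compound treatment at 37 °C, followed by luminescence detection.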
An asterisk follows results filed as active; ? = inconclusive; . = no result given; [ ] = remark or other dose. This is a sample that favours compounds with a hit; in the whole collection about 9.2% have one here. Calls follow the shape of the dose curve; as a rule, active = well fitted curve in the direction sought with a large enough effect; inconclusive = small, poorly fitted or top-dose-only effect, or another doubt; inactive = no such curve, though single readings can be large; an effect the other way counts as inactive or inconclusive. Potency is read from the fitted curve at half-maximal effect.

SMILES	ELG1 genotoxic	NPC1 prom act	FLuc counter	SMN2 splice enh	ELG1 repair inh	Rab9 promoter act
Clc1cccc(-c2cc3nc4c(c(N5CCNCC5)n3n2)CCCC4)c1	1%	-9%	?	-125%	?	1%
CCNC(=S)N1CCCC(c2nc3ccc(C)cc3[nH]2)C1 (stereo unspecified)	10%	-5%	-5%	.	10%	-8%
CN(C(=O)c1cccc(NC(=O)C2CCN(C(=O)OC(C)(C)C)CC2)c1)C1CCCCC1	-8%	.	.	.	23µM*	.
CCSc1ccc2nnc(-c3cccc(F)c3)n2n1	-10%	2%	1%	-28%	21µM*	0%
O=C(Nc1cccc(C(F)(F)F)c1)c1cc(-c2ccc(Cl)s2)nc2ccccc12	.	.	5%	-2%	.	.
CC(=O)c1ccc(OCc2cc(C(=O)N3CC[C@@H]4CCCC[C@H]4C3)no2)cc1	?	2.5µM*	9.5µM*	.	?	2µM*
CCc1ccc(C2CC(=O)c3c([nH]c(C(=O)OC4CCCCCC4)c3C)C2)cc1 (stereo unspecified)	.	.	-3%	-1%	.	.
CC1CCCN(C(=O)CN(c2ccccc2)S(=O)(=O)c2ccc(F)cc2)C1 (stereo unspecified)	-3%	1%	-1%	.	20%	2%
COc1ccc(NC2=NCCCCC2)cc1	-2%	1%	1%	.	?	-1%
Cc1cc(C(=O)Cn2nc(C(=O)O)c3ccccc3c2=O)c(C)n1CCc1ccc(F)cc1	-8%	3%	?	.	?	5%
O=C(NC(=S)Nc1nc(-c2ccccc2)cs1)c1ccco1	-3%	5%	?	-5%	-14%	-1%
Cc1csc(N(C(=O)c2cccc(S(=O)(=O)N3CCCC3)c2)c2ccccc2)n1	-16%	3%	-3%	-20%	21µM*	1%
COC(=O)c1cc2c(s1)-c1ccc(OC)cc1CC2	?	15%	9.5µM*	.	?	?
Cc1csc(NC(=O)c2ccccc2)n1	?	4µM*	9.5µM*	.	?	3.5µM*
Cc1cccc(/C=C/c2nc3ccccc3c(=O)[nH]2)c1	8.2µM*	?	1.1µM*	4.5µM*	?	?
CC(C)(C)c1ccc(C(=O)Oc2ccc3c(c2)OCC3=O)cc1	8%	0%	2.7µM*	5%	3%	-5%
O=C(Cc1cccs1)Nc1ccc(-c2nc3ccccc3[nH]2)cc1	?	1.8µM*	1.5µM*	18µM*	?	1.6µM*
O=C(Nc1ncc([N+](=O)[O-])s1)c1cccs1	?	0.89µM*	8.5µM*	.	?	1µM*
COc1ccc(-c2nn(-c3ccccc3)cc2C(=O)Nc2nccs2)cc1	-17%	-5%	-5%	-5%	6.5µM*	2%
Cc1ccc(CNC(=O)CCc2nc3ccccc3c(=O)[nH]2)cc1	-1%	2%	-1%	-18%	-11%	0%
Cc1nnc(SCC(=O)NC(C)(C)C)n1NCc1cccc(Br)c1	-1%	1%	5%	.	10%	0%
O=C(c1ccc(-n2ccnc2)cc1)N1CCCC(CO)(Cc2cccc(Cl)c2)C1 (stereo unspecified)	-2%	1%	1%	.	0%	-3%
CN(C(=O)COC(=O)c1cn(-c2ccccc2)nc1-c1ccccc1)C1CCS(=O)(=O)C1 (stereo unspecified)	-1%	-4%	?	-5%	-12%	11%
O=C(Nc1c(Cl)cc(Cl)cc1-c1nc2ccccc2s1)c1ccc(Br)o1	-7%	0%	6%	?	-12%	2%
CCOc1ccc(-c2nc(-c3cccnc3)no2)cc1OCC	9%	7%	?	-16%	5%	1%
SMILES	ELG1 genotoxic	NPC1 prom act	FLuc counter	SMN2 splice enh	ELG1 repair inh	Rab9 promoter act
CCOc1ccc(NC(=O)CSc2nncc(=O)n2N)cc1	-2%	2%	-16%	.	3%	9%
COc1ccc(-c2[nH]ncc2CN2CCN(Cc3cccs3)CC2)cc1F	-11%	?	-2%	-18%	21µM*	0%
N#CCC(=O)N1CC2(CC(c3cccc(NC(=O)COc4ccc(Cl)cc4)c3)=NO2)C[C@@H]1C(N)=O (stereo partly specified)	0%	-4%	15µM*	.	13%	-7%
O=C(COc1ccccc1F)Nc1ccc2nc(SCC(=O)N3CCOCC3)sc2c1	.	.	21µM*	.	.	.
COc1ccc(-c2cc(C(=O)O)c3ccccc3n2)c(OC)c1	16%	-3%	?	20%	9%	-1%
Cc1ccc(NC(=O)c2ccc(NC(=O)N3CCSc4ncccc43)cc2)c(Cl)c1	.	.	-1%	.	.	.
Brc1ccc(N=NNc2ccccc2)cc1	?	?	6µM*	.	?	?
O=C1CCCc2nc(N3CCc4ccccc43)ncc21	3.3µM*	3.2µM*	2.7µM*	13µM*	?	1.6µM*
O=C(COc1ccc(F)cc1)Nc1ccc2nc(SCC(=O)N3CCCC3)sc2c1	.	.	-11%	.	.	.
Fc1ccc(C(CCCn2nnc(-c3cccnc3)n2)c2ccc(F)cc2)cc1	-10%	0%	-1%	.	-21%	5%
O=S(=O)(c1ccc2oc(=S)[nH]c2c1)N1CCCCC1	-2%	2%	-9%	.	-20%	-4%
Cc1ccsc1CNCc1cc(Cl)ccc1O	5%	8%	-19%	.	27%	0%
O=C(NCC(c1cccnc1)N1CCN(c2ccc(F)cc2)CC1)c1ccccc1 (stereo unspecified)	-7%	-3%	-2%	-24%	-18%	-6%
Cc1[nH]nc(Nc2ccc(Br)cc2)c1[N+](=O)[O-]	?	2.8µM*	9.5µM*	.	?	3.2µM*
O=[N+]([O-])c1ccc(NCc2ccc(Cl)cc2)nc1	?	?	15µM*	.	?	?
CNc1ncc(C(=O)c2ccc(Cl)c(Cl)c2)s1	?	3.5µM*	?	24%	?	?
Cc1ccc(C(=O)Oc2ccc(N3C(=O)CCC3=O)c(C)c2)cc1	7%	-4%	2.7µM*	7%	8%	-14%
COc1cc(OC)cc(C(=O)NNC(=O)CN2C(=O)NC(C)(c3ccccc3)C2=O)c1 (stereo unspecified)	-4%	3%	3%	.	11%	-2%
CCCCn1c(N)c(NCc2ccccc2)c(=O)[nH]c1=O	0%	2%	-6%	12%	15%	-3%
